Assay results from paper PMC4336329 (PLoS ONE, 2015).
Among all 310,000 compounds or so, about 14,000 (4.5%) showed an effect of 50% or more. The effect is printed as a negative number. What follows is part of a selection rich in strong results, with near analogues and random picks from the rest.

Target: human ether-à-go-go-related gene (hERG) potassium channel (human, UniProt Q12809)
Assay: primary screen, population patch clamp on CHO cells stably expressing hERG; higher = less effect of the substance
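Note: peak tail current of the secondary pulse compared with the same well before compound.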

Chain of human ether-à-go-go-related gene (hERG) potassium channel (Q12809 whole entry, looked up): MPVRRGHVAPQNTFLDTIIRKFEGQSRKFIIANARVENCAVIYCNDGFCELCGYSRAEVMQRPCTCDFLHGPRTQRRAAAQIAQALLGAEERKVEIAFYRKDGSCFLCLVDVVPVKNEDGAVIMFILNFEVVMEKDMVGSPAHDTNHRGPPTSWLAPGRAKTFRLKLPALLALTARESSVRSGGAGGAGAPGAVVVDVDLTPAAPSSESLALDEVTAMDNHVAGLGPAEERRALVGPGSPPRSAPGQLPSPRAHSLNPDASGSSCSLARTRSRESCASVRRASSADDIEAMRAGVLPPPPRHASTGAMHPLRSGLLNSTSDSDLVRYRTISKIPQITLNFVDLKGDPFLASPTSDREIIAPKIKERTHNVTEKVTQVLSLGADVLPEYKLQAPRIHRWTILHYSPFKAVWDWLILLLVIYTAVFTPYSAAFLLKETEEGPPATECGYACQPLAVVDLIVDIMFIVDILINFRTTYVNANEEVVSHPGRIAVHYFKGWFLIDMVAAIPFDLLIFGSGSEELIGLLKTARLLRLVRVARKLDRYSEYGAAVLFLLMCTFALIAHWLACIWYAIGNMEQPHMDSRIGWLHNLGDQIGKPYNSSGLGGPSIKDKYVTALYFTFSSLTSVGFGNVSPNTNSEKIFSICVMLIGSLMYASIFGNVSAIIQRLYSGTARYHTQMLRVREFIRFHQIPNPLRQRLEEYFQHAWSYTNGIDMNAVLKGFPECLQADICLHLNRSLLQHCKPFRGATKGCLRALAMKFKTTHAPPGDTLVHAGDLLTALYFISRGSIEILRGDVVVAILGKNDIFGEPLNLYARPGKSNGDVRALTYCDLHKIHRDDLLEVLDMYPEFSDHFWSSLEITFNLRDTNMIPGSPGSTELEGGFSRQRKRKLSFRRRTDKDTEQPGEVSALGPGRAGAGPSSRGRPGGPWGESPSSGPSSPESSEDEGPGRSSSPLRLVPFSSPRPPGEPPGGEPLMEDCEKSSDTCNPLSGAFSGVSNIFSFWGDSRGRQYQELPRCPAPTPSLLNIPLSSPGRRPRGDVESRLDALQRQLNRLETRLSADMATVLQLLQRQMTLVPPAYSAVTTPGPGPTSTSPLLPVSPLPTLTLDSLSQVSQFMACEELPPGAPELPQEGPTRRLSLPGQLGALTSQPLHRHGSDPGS

SMILES	hERG current change (%, negative = inhibition) at 10uM [%]
C#CCOCCOCCOCCNc1nc(N2CCN(C(=O)[C@H]([C@@H](C)CC)n3cc([C@@H](N)Cc4ccc(O)cc4)nn3)CC2)nc(N2CCN(C(=O)[C@H]([C@@H](C)CC)n3cc([C@@H](N)CC(C)C)nn3)CC2)n1.Cl	0.378
COc1cccc(COCC(O)CN2CCC(C(N)=O)CC2)c1 (stereo not shown)	12.3
COCCCNC(=S)N1CCN(c2nc(-c3ccccc3)cs2)CC1	-5.55
C=CCn1c(SCC(=O)O)nnc1-c1cccc(Cl)c1	4.71
CCOC(=O)/C(C#N)=N/Nc1c(S(=O)(=O)Cc2ccco2)csc1C(=O)OC	11.4
CCCCNC(=O)Nc1ccc(Br)cn1	-16.2
COc1ccc(CCNC(=S)Nc2cccc3ccccc23)cc1	-4.42
O=c1c2cc3c(cc2[nH]c(=S)n1CCN1CCOCC1)OCO3	9.66
COc1cccc(NC(=O)c2cccnc2)c1	11.2
CC(Sc1nnc(CNc2cccc3ccccc23)n1-c1ccccc1)C(=O)N/N=C/c1ccco1 (stereo not shown)	-10.2
CCOC(=O)N1CCC(N2CCCC(C(=O)c3ccc4cc(OC)ccc4c3)C2)CC1 (stereo not shown)	-74.3
CCN1CCCC1CN(Cc1cc2ccc(C)c(C)c2[nH]c1=O)C(=O)Nc1ccccc1OC (stereo not shown)	-63.3
Cc1ccc(S(=O)(=O)N2CCN(CC(=O)N3CCOCC3)CC2)cc1	16.8
CCCCN(CCCC)CCCN1CC(=O)N2[C@@H](Cc3c([nH]c4ccccc34)C2(C)C)C1=O	-73.2
Cc1ccc(S(=O)(=O)N2CCN(CC(=O)N/N=C\c3ccccn3)CC2)cc1	-36.3
COc1cccc(-n2c(C)c3c(OC)cccc(=O)c3c2C)c1	-11.8
O=C(C1CCCCC1)N1CCN(c2ccccc2F)CC1	-7.04
C[C@H](CCC(=O)O)[C@H]1CC[C@H]2[C@@H]3[C@H](O)C[C@@H]4C[C@H](O)CC[C@]4(C)[C@H]3CC[C@]12C	13.8
CS(=O)(=O)Nc1cccc(C2=NN(C(=O)c3cccc(F)c3)C(c3cccs3)C2)c1 (stereo not shown)	3.75
CC1(C)CC(=O)c2cc(N=C/C(C(=O)c3ccccc3)=C(\O)c3ccccc3)c(=O)oc2C1	17.6
O=C(NCCc1ccccc1)C1CCN(C(=O)Nc2ccccc2)CC1	8.37
COc1ccc(NC(=O)c2cc(Cl)ccc2NC(=O)c2ccco2)c(OC)c1	-85.2
COc1ccc(/C=C(\NC(=O)c2ccc(C)cc2)C(=O)NCCCN2CCOCC2)cc1OC	19.9

SMILES	hERG current change (%, negative = inhibition) at 10uM [%]
Cc1ccc(S(=O)(=O)N2CCCC(C)C2)cc1 (stereo not shown)	12.9
OC(CNCCNc1ncccc1C(F)(F)F)Cn1ccc2ccccc21 (stereo not shown)	-45.3
CN(CC(=O)Nc1ccc(Cl)c(C(F)(F)F)c1)Cc1cc(=O)n2ccsc2n1	-82.8
O=C(c1ccc(Br)o1)N1CCC(Cc2ccccc2)CC1	-10.5
CCCCc1nnc(NC(=O)CSCc2cc(=O)n3cc(C)sc3n2)s1	5.31
CCN(CC)CCCNC(=O)c1cn(C)c2ccc(S(=O)(=O)N(C)C)cc2c1=O	3.07
COc1ccc(NC(=O)COC(=O)CN2C(=O)NC(C)(C)C2=O)cc1	2.55
COc1cccc(CC(=O)N2CCN(c3ccccc3[N+](=O)[O-])CC2)c1	-21
COc1ccc(C2c3ccc(O)cc3Oc3ncn4nc(-c5ccco5)nc4c32)cc1OC (stereo not shown)	22.8
COc1ccc([N+](=O)[O-])cc1NC(=O)COC(=O)Cc1cc(OC)c(OC)c(OC)c1	-17.8
CSc1nnc(CNS(=O)(=O)c2ccc(F)cc2)n1C	19.7
Cc1cccc(CSCCNC(=O)c2ccc(N(C)S(=O)(=O)c3ccccc3)cc2)c1	-4.05
CCOC(=O)CNC(=O)c1ccc2[nH]c3c(c2c1)CCCC3	11.5
CSc1nccc(-c2nn(-c3ccc(C)cc3)ccc2=O)n1	-15
O=C(c1ccco1)N1CCN(Cc2cc(=O)c(OCc3ccccc3Cl)co2)CC1	-56.2
CCOCCCn1c(=NC(C)=O)c(C#N)cc2c(=O)n3cccc(C)c3nc21	-41.8
c1ccc(CCn2nnnc2C(c2cccnc2)N2CCN(c3ccccc3)CC2)cc1 (stereo not shown)	-47.6
Cc1nc2ccccc2c(=O)n1-c1ccc(F)cc1F	3.52
Cn1c(CNC(=O)c2ccccc2F)nnc1SCC(=O)N1CCN(c2ccccc2)CC1	-8.2
CC[C@@]12C(=O)N(c3ccccc3)C(=O)N1[C@H](c1ccc(Br)cc1)[C@@H]1C(=O)N(C(C)(C)C)C(=O)[C@@H]12	4.22
CCOC(=O)Cc1csc(NC(=O)CSc2nnc(Cc3csc(N)n3)n2C)n1	-1.19
N#Cc1ccccc1OCC(=O)OCC(=O)N1CCN(C(=O)c2ccco2)CC1	3.22
CC(C)n1cc(CN2CCC(C(=O)Nc3cccc(-c4cscn4)c3)CC2)cn1	-32.8

SMILES	hERG current change (%, negative = inhibition) at 10uM [%]
COc1ccc(NC(=O)CSc2nc3ccccc3c(=O)n2CCCN2CCC(C)CC2)c(OC)c1	-81.6
CC(C)[C@H](CN(N=O)[C@@H](Cc1ccccc1)CN(C)N=O)N(CCc1ccccc1)N=O.[Na+]	-0.676
Cc1nn(-c2ccccc2)c(C)c1-c1nnc(C(F)(F)F)o1	2.32
CN(CC(=O)NC1CCN(Cc2ccccc2)CC1)S(=O)(=O)c1ccc(Cl)s1	-67.9
Cc1cccc(-c2ncc(CN3CCN(CCC(C)C)C(CCO)C3)cn2)c1 (stereo not shown)	-45
COc1ccc(S(=O)(=O)Nc2cc(C(C)C)c(O)cc2C)cc1	-2.38
COc1ccc(-c2nnc(Nc3ccc(OC)c(C(=O)N4CCCCC4)c3)c3ccccc23)cc1	-39.3
COC(=O)C1CCN(C(=O)COC(=O)c2oc3ccc(OC)cc3c2C)CC1	-17.3
CCN(CC)c1ncnc2sc(C(=O)N3CCN(c4ccc(OC)cc4)CC3)c(C)c12	-41.5
CSc1ccccc1OCc1cc(C(=O)N2CCC[C@H]2C(N)=O)no1	5.26
CCCc1cc(NCCCN2CCOCC2)n2c(nc3ccccc32)c1C#N	-75.7
Clc1ccc(C(Cn2ccnc2)OCc2c(Cl)cccc2Cl)c(Cl)c1 (stereo not shown)	-32
O=c1c2cc(N3CCOCC3)ccc2[nH]c(=S)n1CCCN1CCCCCC1	-17
CC(C)=C(NC(=O)c1ccco1)C(=O)NCCc1nc2ccccc2[nH]1	1.12
CC(C)(C)NC(=O)COc1coc(CN2CCN(C(=O)c3ccco3)CC2)cc1=O	20.1
CN(C)c1ccc(/C=C(/NC(=O)c2ccccc2)C(=O)NCCN2CCOCC2)cc1	4.15
COc1ccc(C(=O)C2CCCN(S(=O)(=O)N(C)C)C2)c(C)c1 (stereo not shown)	0.683
O=[N+]([O-])c1cc(C(F)(F)F)ccc1NC1CCN(Cc2ccccc2)CC1	-68
CS(=O)(=O)Nc1ccc(C2=NN(S(=O)(=O)c3ccccc3)C(c3cccs3)C2)cc1 (stereo not shown)	-70.3
CC(=O)c1cccc(N(C(=O)c2csnn2)C(C(=O)NC2CCCC2)c2ccccc2)c1 (stereo not shown)	-18.5
CCCC(C)C(=O)Nc1ccc(Cl)cn1 (stereo not shown)	-7.45
COc1ccc(N2CCN(Cc3nc4cc(Cl)ccc4c(=O)[nH]3)CC2)cc1	13.4
N#Cc1c(N)nc2c(c1N)CC(COc1ccccc1)O2 (stereo not shown)	-6.98

SMILES	hERG current change (%, negative = inhibition) at 10uM [%]
CCOc1cc(N2CCOCC2)c(OCC)cc1NC(=O)CN1C(=O)NC2(CCCCC2)C1=O	-69.7
O=C(COc1ccc(Br)cc1Br)NC(=S)N1CCCc2ccccc21	-2.7
Clc1ncccc1-c1nnn(-c2ccccc2)n1	15.1
COc1ccccc1-c1oc2ccccc2c1C#CCCCCO	22.6
Cc1ccc(C(=O)Nc2c(C)cc(-c3ccc(Cl)cc3)oc2=O)cc1	-6.18
COc1ccccc1/C=C/C(=O)NCC(=O)N/N=C(/C)c1ccco1	7.74
COc1ccc(-n2c(SCC#N)nnc2-c2cccnc2)cc1	-34
Cc1ccc(C)c(SCC(=O)NNC(=O)c2ccccc2)c1	9.78
CCC(=O)c1ccc(OCC(=O)N(Cc2nnc(-c3ccccc3Cl)o2)C2CC2)cc1	-67.2
COc1cc(C(=O)NCc2ncccc2C)ccc1OC1CCN(C(C)=O)CC1	6.34
CC#CCN1c2ccccc2[C@]23C[C@@H](C(=O)OC)N(C(=O)c4ccco4)C2=NC(C(=O)OC)=C(C(=O)OC)[C@H]13	-2.03
O=C(Nc1ccccc1C(=O)O)c1ccccc1	8.69
Cc1cnc(C(=O)N2CCCC(C(=O)c3ccc(C(C)(C)C)cc3)C2)cn1 (stereo not shown)	-20.7
Cc1cc(C)n2nc(C(=O)OCCOc3ccc(Br)cc3)nc2n1	-55.3
COCCNC(=O)Cn1nc(-c2ccc(Cl)cc2)c2ccccc2c1=O	8.83
CCOC(=O)CSc1nc2c(c(=O)n1-c1ccc(OC)cc1)SCC2	-9.55
COc1ccc(N(CC(=O)Nc2cc(C)on2)S(=O)(=O)c2ccc(Cl)cc2)cc1	9.89
COc1ccc(CNC(=O)Cn2nnc(-c3ccc(NC(=O)C4CCCCC4)cc3)n2)cc1	14
CCOc1ccc(S(=O)(=O)N2CCOCC2)cc1NC(=O)CN1C(=O)NC2(CCCC2)C1=O	5.87
O=C(c1nc2ccccn2c1CN1CCN(c2ccccc2O)CC1)N1CCCC1	34.7
Clc1ccc(Oc2ncnc3oc(-c4ccccc4)cc23)cc1	4.39
CCN(CC)S(=O)(=O)c1ccc(N(C)C)c(NC(=O)CSCc2c(C)noc2C)c1	-60.4
